PubChem BioAssay (NCI)
This is part of a sample that, as a whole, favours compounds with a hit. Of some 79,000 tested, about 15% had one in any assay. Activity calls are given as the source filed them. No stated cut-off is given here; in the data, active means growth inhibition above about 70%; inactive means the rest.

Key:
[1] = NCI Yeast Anticancer Drug Screen. Data for the rad52 strain (AID 147);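 further: 0% = growth of vehicle-treated control cultures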; settings: S. cerevisiae rad52 mutant growth inhibition, active compounds read high
Procedure, shortened: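 Growth of repair-deficient yeast cells was compared between compound-treated and vehicle-treated cultures to give percent inhibition.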

[2] = NCI Yeast Anticancer Drug Screen. Data for the rad50EPP+ strain (AID 151);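 further: 0% = growth of vehicle-treated control cultures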; settings: S. cerevisiae rad50 mutant strain, active compounds read high
Procedure, shortened: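 Measured: growth inhibition of rad50EPP+ yeast. Reference: vehicle-treated controls. Screen uses strains with defined genetic alterations in DNA damage repair or cell cycle control.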

[3] = NCI Yeast Anticancer Drug Screen. Data for the mgt1 strain (AID 153); settings: S. cerevisiae mgt1 mutant growth inhibition, active compounds read high
Procedure, shortened: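 Compounds were applied to mgt1 mutant yeast, and growth was then compared against vehicle-treated control cultures to give percent inhibition.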

[4] = NCI Yeast Anticancer Drug Screen. Data for the rad50 strain (AID 155);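 further: 0% = growth of vehicle-only cultures of the same strain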; settings: S. cerevisiae rad50 strain growth inhibition, active compounds read high
Procedure, shortened: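 Cells are treated with compound, grown, and their growth is then scored against vehicle-only cultures of the same repair-deficient yeast strain.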

[5] = NCI Yeast Anticancer Drug Screen. Data for the mec2-1 strain (AID 157); settings: S. cerevisiae mec2-1 strain, active compounds read high
Procedure, shortened: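 Compounds were applied to mec2-1 yeast cells. Their growth was then compared with that of vehicle-treated cultures to give growth inhibition.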

[6] = NCI Yeast Anticancer Drug Screen. Data for the rad14 strain (AID 159);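 further: 0% = growth of vehicle-treated control cultures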; settings: S. cerevisiae rad14 strain growth inhibition, active compounds read high
Procedure, shortened: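 Readout: yeast growth inhibition, referenced to vehicle-only cultures. Strain bears a defined alteration in DNA damage repair.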

[7] = NCI Yeast Anticancer Drug Screen. Data for the CLN2oe strain (AID 163);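 further: 0% = growth of vehicle-only control cultures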; settings: S. cerevisiae CLN2oe strain, active compounds read high
Procedure, shortened: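 Cells of an engineered yeast line with disturbed cell-cycle regulation are treated with compound. Inhibition of growth is then calculated relative to the vehicle-treated reference.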

[8] = NCI Yeast Anticancer Drug Screen. Data for the cln2 rad14 strain (AID 165);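 further: 0% = growth equal to vehicle treated cultures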; settings: S. cerevisiae cln2 rad14 strain, active compounds read high
Procedure, shortened: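 Strain: cln2 rad14 yeast, altered in cell cycle control and DNA damage repair. Read-out: growth inhibition vs vehicle.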

[9] = NCI Yeast Anticancer Drug Screen. Data for the bub3 strain (AID 167); settings: S. cerevisiae bub3 mutant strain, active compounds read high
Procedure, shortened: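 Part of a panel of yeast mutants defective in DNA damage repair or cell cycle regulation. Each strain is grown with compound, and inhibition is calculated relative to solvent-treated cultures.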

[10] = NCI Yeast Anticancer Drug Screen. Data for the wt2 strain (AID 169);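 further: 0% = growth of vehicle-treated yeast cultures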; settings: S. cerevisiae wt2 strain growth inhibition, active compounds read high
Procedure, shortened: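 Growth of compound-treated yeast is measured and expressed as inhibition relative to vehicle-only controls.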

[11] = NCI Yeast Anticancer Drug Screen. Data for the mlh1 strain (AID 171);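 further: 0% = growth of vehicle-treated control cultures of the same strain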; settings: S. cerevisiae mlh1 strain growth inhibition, active compounds read high
Procedure, shortened: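 Test agents were incubated with yeast bearing a defined DNA damage repair or cell cycle control alteration; values are growth inhibition normalised to vehicle-treated cultures.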

[12] = NCI Yeast Anticancer Drug Screen. Data for the sgs1 strain (AID 173);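 further: 0% = growth of vehicle-only control cultures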; settings: S. cerevisiae sgs1 mutant, active compounds read high
Procedure, shortened: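 Strain with an altered DNA repair or cell cycle pathway exposed to compound. Growth then measured. Value = inhibition versus vehicle control.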

[13] = NCI Yeast Anticancer Drug Screen. Data for the mlh1 rad18 strain (AID 175); settings: S. cerevisiae mlh1 rad18 strain growth inhibition, active compounds read high
Procedure, shortened: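 A repair-deficient yeast strain is exposed to test compound, and growth is scored relative to vehicle-treated controls.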

[14] = NCI Yeast Anticancer Drug Screen. Data for the rad18 strain (AID 177); settings: S. cerevisiae rad18 mutant growth inhibition, active compounds read high
Procedure, shortened: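 DNA-repair-defective yeast; compound treatment; growth inhibition scored against vehicle.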

[15] = NCI Yeast Anticancer Drug Screen. Data for the wt1 strain (AID 149);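 further: 0% = growth of vehicle-treated wt1 cultures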; settings: S. cerevisiae wt1 strain (SPY 50644) growth inhibition, active compounds read high
Procedure, shortened: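 The wt1 strain was treated with compounds, and growth was compared with vehicle-treated cultures to give inhibition.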

[16] = NCI Yeast Anticancer Drug Screen. Data for the sgs1 mgt1 strain (AID 161);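 further: 0% = growth of cultures given vehicle only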; settings: S. cerevisiae sgs1 mgt1 strain, active compounds read high
Procedure, shortened: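 Compounds are added to genetically altered yeast, and growth is compared with cultures given vehicle alone to give percent inhibition.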

[17] = at 5.0 µM (retest, dose inferred, filed as 0.5)
[18] = at 50.0 µM (retest, dose inferred, filed as 5.0)

Measured: growth inhibition

CN(C)C[C@H]1CC[C@@H](CN(C)C)C1=O
active: [2]; at 100.0 µM 84% | [4]; at 100.0 µM 78% | [5]; [18] 83% | [10]; at 100.0 µM 99% | [12]; at 100.0 µM 81% | [13]; at 50.0 µM 75% | [14]; at 100.0 µM 87%
inactive: [1]; at 1.2 µM 17% | [1]; at 3.7 µM 24% | [1]; at 11.0 µM 27% | [1]; at 33.0 µM 39% | [1]; at 100.0 µM 66% | [2]; at 1.2 µM 16% | [2]; at 3.7 µM 12% | [2]; at 11.0 µM 27% | [2]; at 33.0 µM 50% | [3]; at 1.2 µM 16% | [3]; at 3.7 µM 20% | [3]; at 11.0 µM 25% | [3]; at 33.0 µM 30% | [3]; at 100.0 µM 43% | [4]; at 1.2 µM 11% | [4]; at 3.7 µM 31% | [4]; [17] 5% | [4]; at 11.0 µM 22% | [4]; at 33.0 µM 37% | [4]; [18] 36% | [4]; at 50.0 µM 70% | [5]; at 1.2 µM 13% | [5]; at 3.7 µM 20% | [5]; [17] 9% | [5]; at 11.0 µM 16% | [5]; at 33.0 µM 28% | [5]; at 50.0 µM 57.3% | [5]; at 100.0 µM 49% | [6]; at 1.2 µM 16% | [6]; at 3.7 µM 20% | [6]; at 11.0 µM 21% | [6]; at 33.0 µM 30% | [6]; at 100.0 µM 52% | [7]; at 1.2 µM -4% | [7]; at 3.7 µM 0% | [7]; at 11.0 µM 9% | [7]; at 33.0 µM 29% | [7]; at 100.0 µM 64% | [8]; [17] 20% | [8]; [18] 14% | [8]; at 50.0 µM 23.9% | [9]; at 1.2 µM 17% | [9]; at 3.7 µM 12% | [9]; [17] 9% | [9]; at 11.0 µM 19% | [9]; at 33.0 µM 29% | [9]; [18] 47% | [9]; at 50.0 µM 34.5% | [9]; at 100.0 µM 63% | [10]; at 1.2 µM -46% | [10]; at 3.7 µM -45% | [10]; at 11.0 µM -40% | [10]; at 33.0 µM 7% | [11]; at 1.2 µM 18% | [11]; at 3.7 µM 32% | [11]; at 11.0 µM 24% | [11]; at 33.0 µM 36% | [11]; at 100.0 µM 29% | [12]; at 1.2 µM 15% | [12]; at 3.7 µM 26% | [12]; at 11.0 µM 30% | [12]; at 33.0 µM 44% | [13]; [17] 7% | [13]; [18] 54% | [14]; at 1.2 µM 21% | [14]; at 3.7 µM 21% | [14]; at 11.0 µM 22% | [14]; at 33.0 µM 36%

CNC1C(OC2C(OC3C(O)C(O)C(N=C(N)N)C(O)C3N=C(N)N)OC(C)C2(O)CO)OC(CO)C(O)C1O (stereo not drawn)
active: [4]; at 50.0 µM 91.3% | [5]; at 50.0 µM 93.5% | [16]; at 50.0 µM 91.8% | [8]; at 50.0 µM 81.8% | [9]; at 50.0 µM 93.5% | [13]; at 50.0 µM 93.1%
inactive: [15]; at 1.2 µM 4% | [15]; at 3.7 µM -4% | [15]; at 11.0 µM -4% | [15]; at 33.0 µM 10% | [15]; at 100.0 µM -4% | [2]; at 1.2 µM -2% | [2]; at 3.7 µM 4% | [2]; at 11.0 µM -2% | [2]; at 33.0 µM -3% | [2]; at 100.0 µM -10% | [3]; at 1.2 µM 0% | [3]; at 3.7 µM 7% | [3]; at 11.0 µM -6% | [3]; at 33.0 µM 17% | [3]; at 100.0 µM -9% | [4]; at 1.2 µM -2% | [4]; at 3.7 µM 7% | [4]; [17] -19% | [4]; at 11.0 µM 4% | [4]; at 33.0 µM 31% | [4]; [18] -6% | [4]; at 100.0 µM -11% | [5]; at 1.2 µM -2% | [5]; at 3.7 µM -1% | [5]; [17] -15% | [5]; at 11.0 µM -3% | [5]; at 33.0 µM 10% | [5]; [18] 19% | [5]; at 100.0 µM -3% | [6]; at 1.2 µM -2% | [6]; at 3.7 µM 4% | [6]; at 11.0 µM -2% | [6]; at 33.0 µM 32% | [6]; at 100.0 µM -9% | [16]; [17] 19% | [16]; [18] -6% | [7]; at 1.2 µM -7% | [7]; at 3.7 µM -6% | [7]; at 11.0 µM -2% | [7]; at 33.0 µM 16% | [7]; at 100.0 µM -12% | [8]; [17] 11% | [8]; [18] 59% | [9]; at 1.2 µM -2% | [9]; at 3.7 µM -1% | [9]; [17] 5% | [9]; at 11.0 µM 12% | [9]; at 33.0 µM 45% | [9]; [18] 2% | [9]; at 100.0 µM -9% | [10]; at 1.2 µM -3% | [10]; at 3.7 µM 0% | [10]; at 11.0 µM -1% | [10]; at 33.0 µM 34% | [10]; at 100.0 µM -6% | [11]; at 1.2 µM -2% | [11]; at 3.7 µM -4% | [11]; at 11.0 µM 2% | [11]; at 33.0 µM 11% | [11]; at 100.0 µM 10% | [12]; at 1.2 µM -1% | [12]; at 3.7 µM 1% | [12]; at 11.0 µM 2% | [12]; at 33.0 µM 35% | [12]; at 100.0 µM 46% | [13]; [17] 12% | [13]; [18] 7% | [14]; at 1.2 µM 1% | [14]; at 3.7 µM 10% | [14]; at 11.0 µM 5% | [14]; at 33.0 µM 35% | [14]; at 100.0 µM -12%

COc1ccc(N=C2C(=O)Nc3ccc(Br)cc32)cc1
inactive: [15]; at 1.2 µM 8% | [15]; at 3.7 µM 15% | [15]; at 11.0 µM 9% | [15]; at 33.0 µM 14% | [15]; at 100.0 µM 15% | [2]; at 1.2 µM -9% | [2]; at 3.7 µM 1% | [2]; at 11.0 µM -11% | [2]; at 33.0 µM 6% | [2]; at 100.0 µM -20% | [3]; at 1.2 µM 8% | [3]; at 3.7 µM -24% | [3]; at 11.0 µM -5% | [3]; at 33.0 µM 2% | [3]; at 100.0 µM 1% | [4]; at 1.2 µM -14% | [4]; at 3.7 µM -14% | [4]; [17] 50% | [4]; at 11.0 µM -23% | [4]; at 33.0 µM -11% | [4]; [18] 61% | [4]; at 50.0 µM 13.8% | [4]; at 100.0 µM -5% | [5]; at 1.2 µM -19% | [5]; at 3.7 µM -13% | [5]; [17] 48% | [5]; at 11.0 µM -19% | [5]; at 33.0 µM -26% | [5]; [18] 61% | [5]; at 50.0 µM 10.7%
